Source: PubChem BioAssay (National Center for Advancing Translational Sciences (NCATS))
uPA generation – qHTS for Inhibitors of Cell Surface uPA Generation | AID 540303, 2011 | Potency, µM (top dose mostly 38.3 µM), for inactives: at the top dose activity change, negative = inhibition, hits mostly inhibitors | 0.31% of 330,000 active | cell surface uPA generation assay, qHTS; active = well fitted inhibition curve with a large enough effect; inconclusive = small, poorly fitted or top-dose-only effect; inactive = no such curve, though single readings can be large or run the other way; tested in mouse RAW 264.7 cells; also: potency is read from the fitted curve at half-maximal effect; % is scaled to controls: 0 for no effect and ±100 for the full control effect; nearly all actives have a fitted effect of over 55% in size
TDP1 cell noCPT – qHTS for Inhibitors of human tyrosyl-DNA phosphodiesterase 1 (TDP1): qHTS in cells in absence of CPT. DT40 Tdp1-/- hTDP1 cells, no CPT, ATP luminescence, 48 h. Potency, µM (titrated, usually from 46.2 µM), without a hit: at the highest dose activity change, negative = growth inhibition, most hits filed as inhibitors. 15% of 420,000 active; also: potency is read from the fitted curve at half-maximal effect; % is scaled to controls: 0 for no effect and ±100 for the full control effect; nearly all actives have a fitted effect of over 55% in size
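Compound effects on proliferation are scored in DT40 Tdp1-/-;hTDP1 cells in the absence of CPT. ATP levels (CellTiter-Glo luminescence) are recorded after a ≥48 hr, 37 °C incubation.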
DT40 TDP1 CPT – qHTS for Inhibitors of human tyrosyl-DNA phosphodiesterase 1 (TDP1): qHTS in cells in presence of CPT | AID 686979, 2013 | Potency, µM (top dose mostly 46.2 µM), for the others: top-dose activity change, negative = growth inhibition, most hits filed as inhibitors | chicken DT40 Tdp1-/-;hTDP1 cells + 20 nM CPT, ATP luminescence, 48 h | 12% of 420,000 active; also: potency is read from the fitted curve at half-maximal effect; % is scaled to controls: 0 for no effect and ±100 for the full control effect; nearly all actives have a fitted effect of over 55% in size
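Cell growth measured by CellTiter-Glo luminescence after a minimum 48 h, 37 C compound exposure with 20 nM CPT in Tdp1-knockout DT40 cells stably expressing hTDP1, seeded 400/well; qHTS titration format.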
TDP1 block – qHTS Assay for Inhibitors of Tyrosyl-DNA Phosphodiesterase (TDP1); Tyrosyl-DNA phosphodiesterase 1 (Homo sapiens), Q9NUW8; recombinant TDP1, AlphaScreen DNA substrate cleavage; Potency, µM (series often up to 130 µM), inactives show at the top dose activity change, negative = inhibition, hits mostly inhibitors; 0.28% of 350,000 active; AID 485290, 2010; also: potency is read from the fitted curve at half-maximal effect; % is scaled to controls: 0 for no effect and ±100 for the full control effect; nearly all actives have a fitted effect of over 40% in size
Target sequence (Q9NUW8 whole entry, looked up): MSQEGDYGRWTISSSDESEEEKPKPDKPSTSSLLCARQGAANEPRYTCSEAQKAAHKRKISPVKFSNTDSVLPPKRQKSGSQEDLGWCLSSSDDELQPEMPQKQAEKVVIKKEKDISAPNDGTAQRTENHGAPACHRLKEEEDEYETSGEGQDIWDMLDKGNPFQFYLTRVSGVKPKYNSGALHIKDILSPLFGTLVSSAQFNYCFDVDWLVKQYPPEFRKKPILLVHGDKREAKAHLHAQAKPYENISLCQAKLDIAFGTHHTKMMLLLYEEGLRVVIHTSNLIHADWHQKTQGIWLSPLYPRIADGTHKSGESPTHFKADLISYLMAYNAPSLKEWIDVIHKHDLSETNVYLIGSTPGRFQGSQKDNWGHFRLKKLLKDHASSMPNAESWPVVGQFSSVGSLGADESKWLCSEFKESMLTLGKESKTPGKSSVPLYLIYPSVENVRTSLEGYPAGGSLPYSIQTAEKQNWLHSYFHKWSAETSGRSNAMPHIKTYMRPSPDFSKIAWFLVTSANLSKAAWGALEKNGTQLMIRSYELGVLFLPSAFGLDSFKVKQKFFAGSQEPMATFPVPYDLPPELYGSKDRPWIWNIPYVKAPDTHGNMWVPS
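Signal: AlphaScreen proximity between streptavidin donor and anti-FITC acceptor beads on intact substrate. Reaction: Tdp1 1 nM, substrate 15 nM final, 5 min RT after 15 min compound preincubation.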
miR-21 reporter – qHTS Assay for Modulators of miRNAs and/orActivators of miR-21; Potency, µM (doses to about 38.3 µM), for the others: at the top dose activity change, positive = activation, usual class: activators; 340,000 tested, under 10 active; HeLa miR-21 FLuc reporter, luciferase, 48 h; AID 2288, 2010;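 also: % of control where 0% means no effect; miR-21 action dims this reporter so a rising signal means less miR-21 action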
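Luminescence from a firefly luciferase reporter carrying a miR-21 binding site downstream, stably expressed under a CMV promoter in HeLa cells that make miR-21 endogenously, reports miRNA modulation after 48 h compound exposure up to approximately 40uM final.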
* marks the source's active call; other numbers are inactive results; ? = inconclusive; . = no result given; ! = a repeat was not active; [ ] = dose if it differs, or a comment. This is a sample that favours compounds with a hit; in the whole collection about 16% have one here. Unless noted, calls follow the shape of the dose curve; as a rule, active = well fitted curve in the direction sought with a large enough effect; inconclusive = small, poorly fitted or top-dose-only effect, or another doubt; inactive = no such curve, though single readings can be large; an effect the other way counts as inactive or inconclusive.

SMILES	uPA generation	TDP1 cell noCPT	DT40 TDP1 CPT	TDP1 block	miR-21 reporter
CC(C)C[C@H](NC(=O)C1CC(=O)N(c2ccc3c(c2)OCO3)C1)C(=O)NC1CCCCC1 (stereo not given in full)	12%	14%	-2%	0%	-5%
CC(C)(O)C#Cc1ccc(N2C(c3ccsc3)=Cc3ccc(F)cc3C2c2c[nH]c3ccccc23)cc1 (stereo not given)	.	18µM*	?	.	.
COc1cc(CN2CCCC(n3cc(C(=O)N4CCCCC4)nn3)C2)cc(OC)c1 (stereo not given)	.	23µM*	?	.	.
Cc1cc(NC(=O)c2cccc(C(=O)Nc3cc(C)on3)n2)no1	-4%	0.65µM*	0.18µM*	2%	5%
COc1ccc(C(=O)NCCSc2c(C)[nH]c3ccccc23)cc1	.	?	?	6%	12%
COc1cccc(-c2nc(SCC(=O)NC3CCCC3)c(-c3ccc(F)cc3)[nH]2)c1	.	21µM*	?	5%	29%
Cc1ccc(/C=N/Nc2nc(C)cc(C)n2)cc1	-2%	?	16%	.	-12%
O=C(COC(=O)c1ccccc1Br)NCC1CCCCC1	-1%	-15%	-17%	-2%	.
CN1CCN(c2ccc(-c3ccnn3C(=O)Nc3ccccc3)cc2)CC1	-1%	-1%	-13%	.	-24%
Cc1cccc(NC(=O)c2cc3n(n2)C(C(F)(F)F)CC(C2CC2)N3)c1C (stereo not given)	4%	5%	5%	0%	1%
O=C(N/N=C/c1ccccc1[N+](=O)[O-])c1ccc(COc2ccccc2-c2ccccc2)cc1	-2%	12µM*	12µM*	1%	-10%
Cc1ccc(CNC(=O)c2ccc(Cn3c(=O)c4ccccc4n(CC(=O)Nc4ccc(C)cc4)c3=O)cc2)cc1	.	-23%	-26%	2%	-5%
Cc1ccsc1/C=C(\C(=O)c1ccc(OC(C)C)cc1)c1nc2ccccc2o1	1%	18µM*	16µM*	-3%	-5%
CCOc1ccc(CCNC(=O)CCc2cn(Cc3ccc(C)cc3)c3ccccc23)cc1	.	12µM*	?	5%	10%
O=C1CCCN1CCCNc1nc(NCc2cccs2)nc2ccsc12	.	16µM*	21µM*	.	.
C=CCOc1cccc(CNn2nnnc2N)c1	4%	-11%	-8%	-2%	-1%
Cn1c(-c2cccc([N+](=O)[O-])c2)cnc1NCc1cccc(F)c1	-1%	21µM*	?	.	0%
Cc1onc(-c2ccccc2)c1C(=O)NNC(=S)NC(=O)c1ccc(Cl)cc1Cl	0%	?	?	8%	-3%
Cc1cccnc1C(NC(=O)C1CCN(CCCOc2ccc(F)cc2)CC1)c1ccccc1 (stereo not given)	.	21µM*	?	.	.
CC(=O)Nc1c2c(nn1-c1ccccc1)CSC2	20%	1%	3%	2%	-4%
COc1ccccc1-c1noc2ncnc(Nc3ccccc3C)c12	-3%	15µM*	23µM*	.	1%
COC(=O)c1ccc(CN(c2ccccn2)S(=O)(=O)c2ccccc2)cc1	-3%	?	-22%	8%	-4%
N#C/C(=C\c1ccc(N2CCOCC2)o1)c1nc2ccccc2[nH]1	-7%	23µM*	?	12%	-26%
COC(=O)c1scc(C)c1S(=O)(=O)Nc1ccc(C)cc1	-5%	?	-23%	4%	10%
O=C(/C=C/c1ccccc1[N+](=O)[O-])N1CCN(C(=O)c2ccco2)CC1	2%	-16%	-23%	2%	-5%
SMILES	uPA generation	TDP1 cell noCPT	DT40 TDP1 CPT	TDP1 block	miR-21 reporter
CCN(Cc1ccccc1)C(=O)c1cc(S(=O)(=O)N2CCOCC2)ccc1N1CCCC1	1%	16µM*	?	-3%	.
COc1ccc(S(=O)(=O)c2nnn(-c3ccc(C(C)C)cc3)c2C)cc1	.	15µM*	15µM*	-8%	8%
CC1C/C(=N/NC(=O)c2cccc(F)c2)c2ccc(O)cc2C1 (stereo not given)	.	?	22µM*	0%	-25%
COc1ccc(CCC(C)NCc2ccccc2OC)cc1 (stereo not given)	-19%	?	26µM*	4%	-1%
CC(C)CC(CO)N1CCN(C(=O)c2cccc(Cl)c2)CCC1=O (stereo not given)	-5%	-16%	-16%	.	.
CCN(CC)C(=O)c1csc([C@H]2C[C@H](O)[C@@H](CO)O2)n1	.	13%	-1%	.	.
O=S(=O)(c1ccc(N2CCN(S(=O)(=O)c3ccccc3)CC2)nc1)N1CCCC1	6%	-8%	8%	3%	1%
O=C(CN1CCN(S(=O)(=O)c2ccc(F)c(Cl)c2)CC1)N1CCc2ccccc21	-1%	?	?	1%	.
CCCCC(NC(C)=O)c1nc2ccccc2n1CCC (stereo not given)	-1%	5.8µM*	?	7%	-9%
CCC(c1nnnn1Cc1ccco1)N1CCN(c2cc(Cl)ccc2C)CC1 (stereo not given)	-2%	?	?	0%	10%
O=C(c1ccco1)N1CCN(Cc2ccc(F)cc2)CC1	-5%	-13%	-11%	.	-1%
Cc1nc2c(C(=O)NCc3ccccc3Cl)c[nH]n2c(=O)c1Cc1cccc(Cl)c1	.	?	?	12%	24%
O=C(CCc1nc(-c2ccccc2Cl)no1)Nc1cccnc1	4%	?	21µM*	-14%	-4%
COc1cc(C(O)P(=O)(OCC(C)C)OCC(C)C)cc(OC)c1OC (stereo not given)	10%	?	?	3%	-1%
COC(=O)[C@H](Cc1ccccc1)NC(=O)N1CCCCCC1	-3%	11%	-10%	.	-4%
Cc1cc(/C([O-])=C(/C(=S)Nc2ccc(F)cc2)[n+]2ccccc2)c(C)n1-c1ccc(F)cc1	.	.	.	7%	-17%
O=[N+]([O-])c1ccc(NNC(=S)Nc2ccc(F)cc2)cc1	-1%	3.3µM*	4.6µM*	23%[56.1 µM]	15%
Cc1ccc(OCCCn2ccnc2)cc1C	6%	18µM*	?	-1%	-5%
CCc1ccccc1NS(=O)(=O)c1ccc2c(c1)CCCN2C(=O)C1CCC1	.	21µM*	?	-1%	28%
Oc1c(N=Nc2ccc(F)cc2)ccc2ccccc12	-3%	15µM*	9.2µM*	.	-59%
